Data on 16 molecules can be found in PubChem BioAssay.

Assay [1] in a line: EMT-state selective cytotoxicity in co-culture – imaging, PC-3E GFP, TEM4-18 mCherry, primary screen (AID 1345086).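 As to all read-outs here: cells exposed to compound for 72 h before imaging.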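 As to red/green cell ratio (normalised): normalised mesenchymal count divided by normalised epithelial count so high means epithelial killing.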 To be noted: PC-3E GFP / TEM4-18 mCherry co-culture, imaging cell counts, at 1 µM; for red/green cell ratio (normalised): actives lie on both sides.
In assay [2] the test system is Aerobactin synthetase IucA (Klebsiella pneumoniae hvKP1). Put plainly: IucA enzyme inhibition, primary screen, biochemical, Spectrum library (AID 1346200; call rule not given here;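 also: 100% = wells without compound and 0% = wells lacking enzyme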). Conditions: malachite green pyrophosphate, A620, at 8 µM, stronger effect = lower value.
Assay [3] can be described thus: P. berghei load reduction in hepatocytes – cell-based, HepG2, luciferase luminescence, HepG2 viability, primary screen (AID 624349; in the data active = parasite load remaining mostly below about 12%, no sharp cut-off; inactive = mostly above about 10%;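 also: 100% = mean of DMSO negative control wells on the same plate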). To be noted: P. berghei liver stage in HepG2, luciferase luminescence, concentration not given here; parasite load remaining: stronger effect = lower value; viability: measured here: HepG2 viability without parasites.
The nature of assay [4]: viability loss with induced miR-34 in A549 – imaging, A549 dox-inducible miR-34, nuclei and caspase counts, primary screen (AID 1347080;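 active = compounds whose cell count with miR-34 switched on is under 0.7 times the count with it off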). To be noted: A549 miR-34 inducible, Hoechst nuclei count, 48 h.
[5] abbreviates: measured here: epithelial PC-3E GFP cell survival.
Setting [6] is: measured here: mesenchymal TEM4-18 mCherry cell survival.
Where [7] appears, read: measured here: relative caspase fold change +Dox/-Dox.
Setting [8] is: measured here: total cells with miR-34 induction, stronger effect = lower value.
Setting [9] is: measured here: total cells without miR-34 induction.

Several values for one entry are separate records, joined by “and”; a condition that tells them apart may be missing. Identical values can stand only once. Activity calls are given as the source filed them.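 The calls were made as follows, unless noted: active = compounds killing one labelled cell type while sparing the other, by normalised counts and ratio limits, not self-fluorescent; inactive = the rest.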

In the case of `Nc1ncn[nH]1`, in assay [1], the red/green cell ratio (normalised) was 1.3 (inactive). In addition, the values for the normalised cell number in assay [1] (setting [5]) and in assay [1] (setting [6]) were 0.82 and 1.07, respectively. For the same molecule, the activity remaining in assay [2] was 92.7% (inactive).
Taken in the same sequence, the figures for `CC1(C)C(=O)C=C[C@@]2(C)C1C[C@@H](O)[C@]1(C)C2CC[C@@]2(C)[C@H](c3ccoc3)OC(=O)[C@H]3O[C@]321` (stereo partly specified) were 1.08 (inactive), 0.88, 0.95 and 88.4% (inactive).
As to `COC[C@]12CN(C=O)C3[C@@H]4[C@H](OC)C1[C@]3(C1CC3(O)C(OC)C(O)C4(OC(C)=O)C1C3OC(=O)c1ccccc1)[C@@H](OC)C[C@H]2O` (stereo partly specified), the red/green cell ratio (normalised) in assay [1] is 1 (inactive). For the same molecule, the normalised cell number in assay [1] (setting [5]) and in assay [1] (setting [6]) was 1.06 in each case. Further, in assay [2], the activity remaining is 118% (inactive).
Turning to `COC(C)(C)CCC[C@H](C)C/C=C/C(C)=C/C(=O)OC(C)C`, in assay [1], the red/green cell ratio (normalised) is 0.86 (inactive). Besides, the normalised cell number came out at 1.2 in assay [1] (setting [5]) and 1.03 in assay [1] (setting [6]). In addition, the activity remaining in assay [2] is 109% (inactive).
As for `CC1(C)C(=O)C=C[C@@]2(C)C1=C(O)C(=O)[C@]1(C)C2CC[C@@]2(C)[C@H](c3ccoc3)C[C@H]3O[C@]321` (stereo partly specified), the red/green cell ratio (normalised) in assay [1] is 1.22 (inactive). For the same molecule, the normalised cell number in assay [1] (setting [5]) came out at 0.97; in assay [1] (setting [6]) it was 1.19. For the same molecule, the activity remaining in assay [2] is 116% (inactive).
As to `N#CC(O[C@@H]1O[C@H](CO[C@@H]2O[C@H](CO)[C@@H](O)[C@H](O)[C@H]2O)[C@@H](O)[C@H](O)[C@H]1O)c1ccccc1` (stereo partly specified), in assay [3], the parasite load remaining is 116% (inactive) and the viability stood at 70.2%. Moreover, the red/green cell ratio (normalised) in assay [1] is 1 (inactive). The molecule further had a normalised cell number in assay [1] (setting [5]) of 0.94. Also, the normalised cell number in assay [1] (setting [6]) amounted to 0.94. For the same molecule, the activity remaining in assay [2] was 123% (inactive).
Consider `O=C1CC[C@@]2(O)[C@H]3Cc4ccc(O)c5c4C2(CCN3CC2CC2)[C@H]1O5`, for which the parasite load remaining in assay [3] is 70.5% (inactive) and 73.3% (inactive). Besides, the viability in assay [3] is 84.7% and 132%. Also, the red/green cell ratio (normalised) in assay [1] was 1.24 (inactive). Besides, the normalised cell number in assay [1] (setting [5]) stood at 1.01; in assay [1] (setting [6]) it was 1.26. In addition, in assay [2], the activity remaining was 104% (inactive). In addition, the fold change in assay [4] (stronger effect = lower value) is 0.853 (inactive); in assay [4] (setting [7]) it was 4.3. For the same molecule, the cell count in assay [4] (setting [8]) was found to be 11500; in assay [4] (setting [9]) it was 13400.
On to `C=C[C@H]1CN2CC[C@H]1C[C@@H]2[C@H](O)c1ccnc2ccccc12`, for which the parasite load remaining in assay [3] is 84.2% (inactive) and 28.1% (inactive). Moreover, the viability in assay [3] was 73.3% and 88.8%. Also, in assay [1], the red/green cell ratio (normalised) is 1.26 (inactive). For the same molecule, the values for the normalised cell number in assay [1] (setting [5]) and in assay [1] (setting [6]) were 0.87 and 1.1, respectively. Besides, in assay [2], the activity remaining is 125% (inactive). Further, the fold change in assay [4] (stronger effect = lower value) is 0.93 (inactive); in assay [4] (setting [7]) it was 2.81. For the same molecule, the cell count worked out at 12200 in assay [4] (setting [8]) and 13100 in assay [4] (setting [9]).
With `O=c1c(O)c(-c2ccc(O)c(O)c2)oc2c(O)c(O)cc(O)c12`, the red/green cell ratio (normalised) in assay [1] was 1.09 (inactive). Also, the normalised cell number is 0.84 in assay [1] (setting [5]) and 0.91 in assay [1] (setting [6]). The activity remaining in assay [2] was 118% (inactive).
Taken in the same sequence, the figures for `C=C(C)C1Cc2c(ccc3c(=O)c4c(oc23)COc2cc(OC)c(OC)cc2-4)O1` (stereo unspecified) were 0.91 (inactive), 0.94, 0.86 and 126% (inactive).
`CC1CC[C@]2(NC1)O[C@H]1CC3C4CC[C@H]5C[C@@H](O)CC[C@]5(C)C4CC[C@]3(C)[C@H]1[C@@H]2C` (stereo partly specified): the red/green cell ratio (normalised) in assay [1] (counts scaled to control wells, 1 = unselective) was 0.81 (inactive). The values for the normalised cell number in assay [1] (setting [5]) and in assay [1] (setting [6]) were 1.1 and 0.89, respectively. Besides, the activity remaining in assay [2] was 96.8% (inactive).
For the molecule `CC(=O)O[C@@H]1CC2C(C)(C)C(=O)C=C[C@]2(C)C2CC[C@]3(C)C(=CC(=O)O[C@H]3c3ccoc3)[C@@]21C` (stereo partly specified), the red/green cell ratio (normalised) in assay [1] was 1.01 (inactive). In addition, the normalised cell number in assay [1] (setting [5]) is 0.98; in assay [1] (setting [6]), 0.99. For the same molecule, the activity remaining in assay [2] is 123% (inactive).
Taken in the same sequence, the figures for `CC1(C)C2CC(=O)[C@]3(C)C(CC[C@@]4(C)[C@H](c5ccoc5)OC(=O)[C@H]5O[C@]543)[C@@]2(C)C(=O)C[C@H]1O` (stereo partly specified) were 0.94 (inactive), 1.08, 1.01 and 109% (inactive).
As for `NC1C[C@H]1c1ccccc1` (stereo partly specified), in assay [3], the parasite load remaining is 139% (inactive) and 41.7% (inactive). In addition, the viability in assay [3] is 72.4% and 86.6%. Moreover, the red/green cell ratio (normalised) in assay [1] was 1.23 (inactive). In addition, the results for the normalised cell number in assay [1] (setting [5]) and in assay [1] (setting [6]) were 0.99 and 1.22, respectively. Besides, the activity remaining in assay [2] is 123% (inactive). Also, the fold change in assay [4] (stronger effect = lower value) was 0.916 (inactive); in assay [4] (setting [7]) it was 1.81. Also, the cell count worked out at 11800 in assay [4] (setting [8]) and 12900 in assay [4] (setting [9]).
Take `CCN1C[C@@]2(COC)C3[C@@H](OC)[C@H]4[C@@H]1[C@]3(C(OC)C[C@H]2O)C1C[C@@]2(O)[C@H](OC(=O)c3ccccc3)C1[C@]4(OC(C)=O)[C@@H](O)[C@@H]2OC` (stereo partly specified): in assay [3], the parasite load remaining was 85.5% (inactive) and 32.5% (inactive). For the same molecule, in assay [3], the viability was 79.4% and 105%. Moreover, the red/green cell ratio (normalised) in assay [1] is 1.07 (inactive). Further, the normalised cell number was found to be 1.01 in assay [1] (setting [5]) and 1.07 in assay [1] (setting [6]). In assay [2], the activity remaining was 113% (inactive). Moreover, the results for the fold change in assay [4] (stronger effect = lower value) and in assay [4] (setting [7]) were 0.875 (inactive) and 3.63, respectively. Moreover, the cell count was 11000 in assay [4] (setting [8]) and 12600 in assay [4] (setting [9]).
Take `CC1[C@H](C)OC(=O)CC(O)CC(O)CC(O)CCC(O)C(O)C[C@]2(O)CC(O)C(C(=O)O)C(CC(OC3O[C@H](C)[C@@H](O)[C@H](N)[C@@H]3O)/C=C/C=C/C=C/C=C/CC/C=C/C=C/[C@H](C)[C@H]1O)O2` (stereo partly specified): in assay [3], the parasite load remaining was 87.6% (inactive) and 108% (inactive). Also, in assay [3], the viability is 71.5% and 89.6%. Further, the red/green cell ratio (normalised) in assay [1] was 1.28 (inactive). Besides, the normalised cell number in assay [1] (setting [5]) was 0.98; in assay [1] (setting [6]), 1.25. In assay [2], the activity remaining is 89.3% (inactive). For the same molecule, the fold change is 0.841 (inactive) in assay [4] (stronger effect = lower value) and 0.89 in assay [4] (setting [7]). Besides, the cell count in assay [4] (setting [8]) was found to be 11200; in assay [4] (setting [9]), 13400.

In general, viability refers to a read-out of living cells in per cent, often relative to untreated cells.
